# Measurements published in PubChem BioAssay (EPA / NIEHS).
# Results filed as inconclusive are left out. Active and inactive are the calls of the source. The calls were made as follows, unless noted: active = hit-call score of the fitted dose curve at least 0.9, where 1 is the maximum; inactive = score below 0.9.
# How the values were obtained:
# [1] = target: Oxysterols receptor LXR-beta (Homo sapiens) (UniProt P55055); assay: ATG_LXRb_TRANS: Attagene TRANS-FACTORIAL HepG2 Assay for human Liver X Receptor beta (LXRb) (AID 2282981; active = hit-call score of the fitted dose curve at least 0.9, where 1 is the maximum); settings: HepG2 Attagene TRANS GAL4-LXRb reporter, mRNA
# Chain of Oxysterols receptor LXR-beta (Homo sapiens) (P55055 whole entry, looked up, the tested form may be a part): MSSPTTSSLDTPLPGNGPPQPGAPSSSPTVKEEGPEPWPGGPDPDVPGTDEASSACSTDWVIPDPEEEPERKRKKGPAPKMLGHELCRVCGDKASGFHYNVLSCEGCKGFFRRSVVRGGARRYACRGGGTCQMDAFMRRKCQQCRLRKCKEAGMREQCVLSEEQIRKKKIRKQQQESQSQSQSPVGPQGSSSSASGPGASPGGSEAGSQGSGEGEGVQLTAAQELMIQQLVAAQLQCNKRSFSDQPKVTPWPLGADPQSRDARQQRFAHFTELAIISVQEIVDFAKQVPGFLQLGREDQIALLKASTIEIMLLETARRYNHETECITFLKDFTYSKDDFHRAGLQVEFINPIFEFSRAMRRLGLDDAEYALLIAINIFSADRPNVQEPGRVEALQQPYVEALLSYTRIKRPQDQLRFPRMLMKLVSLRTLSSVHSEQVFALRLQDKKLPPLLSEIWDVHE
# Outline: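 Gain-of-signal mRNA reporter endpoint, DMSO as negative control. Transiently transfected HepG2 cells carrying the NR-Gal4 chimera and GAL4-UAS reporter units were treated 24 h; transcripts quantified by RT-PCR and capillary electrophoresis fluorescence.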
# [2] = ATG_M_32_TRANS: Attagene TRANS-FACTORIAL HepG2 Assay for M32 Transcription Factor (Internal Marker) (AID 2282984; active = hit-call score of the fitted dose curve at least 0.9, where 1 is the maximum;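 also: transcript level of a background control reporter unit measured by RT-PCR and capillary electrophoresis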); settings: HepG2 Attagene TRANS M32 internal marker reporter
# Outline: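 Capillary electrophoresis of 6-FAM-labelled reporter fragments gives the signal; data fitted for gain over DMSO negative control. Source: HepG2 cells bearing transient multiple reporter transcription units, 24 h exposure.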
# [3] = target: Transcriptional activator Myb (Homo sapiens) (UniProt P10242); assay: ATG_Myb_CIS: Attagene CIS-FACTORIAL HepG2 Assay for human Myeloblastosis (Myb) Proto-Oncogene Transcription Factor (AID 2282986); settings: HepG2 Attagene CIS-FACTORIAL Myb reporter transcription; actives raise or lower the signal
# Chain of Transcriptional activator Myb (Homo sapiens) (P10242 whole entry, looked up): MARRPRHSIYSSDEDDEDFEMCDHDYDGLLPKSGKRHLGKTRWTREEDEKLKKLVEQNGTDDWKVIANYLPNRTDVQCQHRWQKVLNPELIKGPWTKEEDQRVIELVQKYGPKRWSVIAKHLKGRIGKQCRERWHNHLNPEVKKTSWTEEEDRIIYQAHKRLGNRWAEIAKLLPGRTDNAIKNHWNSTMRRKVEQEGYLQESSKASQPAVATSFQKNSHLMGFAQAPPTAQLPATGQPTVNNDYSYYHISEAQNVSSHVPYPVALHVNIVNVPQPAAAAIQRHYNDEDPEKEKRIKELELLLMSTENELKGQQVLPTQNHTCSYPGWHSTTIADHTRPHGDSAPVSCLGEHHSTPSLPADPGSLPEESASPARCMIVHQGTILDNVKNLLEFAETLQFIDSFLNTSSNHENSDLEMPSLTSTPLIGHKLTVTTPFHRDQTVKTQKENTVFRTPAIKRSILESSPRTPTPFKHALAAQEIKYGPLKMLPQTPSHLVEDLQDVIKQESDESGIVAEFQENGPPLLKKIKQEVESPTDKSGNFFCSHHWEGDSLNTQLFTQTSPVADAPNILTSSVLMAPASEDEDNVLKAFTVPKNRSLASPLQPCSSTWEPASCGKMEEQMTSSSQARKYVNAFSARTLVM
# Outline: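 Using HepG2 liver cells bearing transiently transfected cis-promoter reporter constructs, the assay measures induction or loss of reporter mRNA after 24 hours of dosing. Detection used fluorescently labeled RT-PCR products separated by capillary electrophoresis.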
# [4] = target: Nuclear respiratory factor 1 (Homo sapiens) (UniProt Q16656); assay: ATG_NRF1_CIS: Attagene CIS-FACTORIAL HepG2 Assay for human Nuclear Respiratory Factor 1 (NRF1) Orphan Gene (AID 2282987); settings: HepG2 NRF1 cis-element reporter, Attagene multiplex; actives raise or lower the signal
# Chain of Nuclear respiratory factor 1 (Homo sapiens) (Q16656 whole entry, looked up): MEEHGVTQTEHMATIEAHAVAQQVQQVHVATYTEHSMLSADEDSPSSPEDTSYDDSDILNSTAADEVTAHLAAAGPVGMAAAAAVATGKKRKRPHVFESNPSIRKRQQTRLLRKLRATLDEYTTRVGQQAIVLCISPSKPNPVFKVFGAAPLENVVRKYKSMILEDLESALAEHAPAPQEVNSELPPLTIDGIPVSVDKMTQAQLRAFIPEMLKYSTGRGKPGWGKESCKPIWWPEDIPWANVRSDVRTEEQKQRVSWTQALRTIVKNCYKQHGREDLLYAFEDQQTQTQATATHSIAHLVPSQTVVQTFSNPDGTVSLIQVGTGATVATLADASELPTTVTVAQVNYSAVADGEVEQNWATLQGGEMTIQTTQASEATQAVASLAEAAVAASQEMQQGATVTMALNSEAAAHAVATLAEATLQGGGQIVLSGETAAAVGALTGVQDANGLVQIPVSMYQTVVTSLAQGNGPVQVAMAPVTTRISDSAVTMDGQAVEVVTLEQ
# Outline: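 Reporter mRNA induction or loss in HepG2 cells after 24 h dosing; cis-regulated reporter constructs report endogenous transcription-factor activity. Quantified by RT-PCR/capillary electrophoresis fluorescence, DMSO-referenced.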
# [5] = ATG_NFI_CIS: Attagene CIS-FACTORIAL HepG2 Assay for human Nuclear Factor I (NFI) (AID 2282989); settings: HepG2 cis-regulatory reporter, NFI response element transcription; actives raise or lower the signal
# Outline: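 Multiplexed cis-reporter system in human HepG2 cells reports native TF activity as reporter mRNA induction 24 h post-dose. Fragments labelled with 6-FAM, HpaI-digested and resolved by capillary electrophoresis; activity fitted both directions versus DMSO.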
# [6] = target: Myc proto-oncogene protein (Homo sapiens) (UniProt P01106); assay: ATG_Myc_CIS: Attagene CIS-FACTORIAL HepG2 Assay for human Myelocytomatosis (Myc) Proto-Oncogene Transcription Factor (AID 2282990); settings: HepG2, Attagene cis-reporter transcription factor activity; actives raise or lower the signal
# Chain of Myc proto-oncogene protein (Homo sapiens) (P01106 whole entry, looked up): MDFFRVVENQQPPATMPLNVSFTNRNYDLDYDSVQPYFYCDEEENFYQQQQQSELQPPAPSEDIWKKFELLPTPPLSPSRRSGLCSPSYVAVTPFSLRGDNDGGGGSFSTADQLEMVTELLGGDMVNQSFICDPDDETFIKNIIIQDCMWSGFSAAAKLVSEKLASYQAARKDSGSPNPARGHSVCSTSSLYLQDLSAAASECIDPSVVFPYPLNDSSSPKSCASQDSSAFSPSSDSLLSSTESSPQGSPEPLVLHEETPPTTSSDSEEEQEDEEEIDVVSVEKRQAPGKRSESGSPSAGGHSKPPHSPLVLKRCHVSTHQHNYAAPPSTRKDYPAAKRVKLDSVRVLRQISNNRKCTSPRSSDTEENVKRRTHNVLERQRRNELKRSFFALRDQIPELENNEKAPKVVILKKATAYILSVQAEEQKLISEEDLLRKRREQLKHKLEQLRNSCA
# Outline: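 Transiently transfected HepG2 cells bearing cis-promoter reporter units for endogenous transcription factors; 24 h exposure. Reporter mRNA measured by RT-PCR, 6-FAM primer extension, HpaI cut and capillary electrophoresis; bidirectional fit relative to DMSO.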
# [7] = ATG_NF_kB_CIS: Attagene CIS-FACTORIAL HepG2 Assay for human Nuclear Factor Kappa B (NF-kB) (AID 2282991); settings: HepG2 Attagene cis-factorial NF-kB reporter mRNA; actives raise or lower the signal
# Outline: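 DMSO served as negative control and baseline for bidirectional curve fitting. Transiently transfected HepG2 cells were dosed for 24 h, then reporter transcripts were measured by RT-PCR with capillary electrophoresis detection.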
# [8] = ATG_NRF2_ARE_CIS: Attagene CIS-FACTORIAL HepG2 Assay for human Nuclear Factor Erythroid 2 Related Factor 2 (NFR2) response to Antioxidant Response Elements (ARE) (AID 2282992); settings: HepG2 Attagene ARE/NRF2 reporter, transcription factor activity; actives raise or lower the signal;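 as to AC50: reporter mRNA level measured by RT-PCR and capillary electrophoresis fluorescence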
# Outline: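 HepG2 cells transiently transfected with multiplexed cis-regulated reporter transcription units measure endogenous transcription factor activity. Reporter mRNA at 24 h is quantified by RT-PCR, fluorescent labelling and capillary electrophoresis, with bidirectional fitting relative to DMSO.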
# [9] = ATG_Oct_MLP_CIS: Attagene CIS-FACTORIAL HepG2 Assay for human Octamer-Binding Transcription Factor (Oct) (AID 2282993); settings: HepG2 Attagene cis-factorial Oct reporter, mRNA; actives raise or lower the signal
# Outline: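 After 24 h compound exposure, transfected HepG2 cells were lysed for total RNA; reporter-specific cDNA was PCR-amplified, fluorescently labelled and sized by capillary electrophoresis. Bidirectional curve fitting used DMSO as baseline.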
# [10] = target: Cellular tumor antigen p53 (Homo sapiens) (UniProt P04637); assay: ATG_p53_CIS: Attagene CIS-FACTORIAL HepG2 Assay for human p53 Transcription Factor (AID 2282994); settings: HepG2 p53 cis-element reporter, Attagene mRNA; actives raise or lower the signal
# Chain of Cellular tumor antigen p53 (Homo sapiens) (P04637 whole entry, looked up): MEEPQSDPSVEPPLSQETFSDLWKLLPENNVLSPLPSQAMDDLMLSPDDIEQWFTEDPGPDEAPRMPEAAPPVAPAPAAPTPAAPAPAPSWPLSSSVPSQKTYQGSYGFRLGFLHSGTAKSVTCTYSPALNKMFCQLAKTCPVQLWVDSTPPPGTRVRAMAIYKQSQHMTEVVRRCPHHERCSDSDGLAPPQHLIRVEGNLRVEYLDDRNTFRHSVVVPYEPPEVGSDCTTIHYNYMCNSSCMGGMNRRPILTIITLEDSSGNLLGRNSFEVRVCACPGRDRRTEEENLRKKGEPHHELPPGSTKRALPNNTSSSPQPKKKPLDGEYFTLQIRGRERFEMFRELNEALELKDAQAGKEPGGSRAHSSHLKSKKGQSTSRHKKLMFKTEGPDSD
# Outline: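 HepG2 cells transiently transfected with multiplexed cis-regulated reporter transcription units read endogenous TF activity. After 24 h compound exposure, reporter mRNA was quantified by RT-PCR, fluorescent labelling, HpaI digestion and capillary electrophoresis; bidirectional fits versus DMSO baseline.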
# [11] = BSK_3C_TissueFactor: BioMAP Diversity Plus: 3C Assay for Tissue Factor Biomarker Activity (AID 2282997); settings: BioMAP 3C HUVEC, tissue factor biomarker readout; actives raise or lower the signal
# Outline: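 Human vascular primary cells (umbilical vein endothelium) received test chemical; Tissue Factor was determined by ELISA at 24 h, and both gain and loss of signal versus DMSO were fitted.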
# [12] = BSK_3C_uPAR: BioMAP Diversity Plus: 3C Assay for Urokinase-type plasminogen activator receptor (uPAR) Biomarker Activity (AID 2282998); settings: BioMAP 3C HUVEC, uPAR biomarker ELISA; actives raise or lower the signal
# Outline: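 Values derive from bidirectional curve fitting relative to DMSO, which served as baseline of activity. uPAR was measured by ELISA in human umbilical vein endothelial primary cultures 24 h after compound addition.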
# [13] = ATG_M_06_TRANS: Attagene TRANS-FACTORIAL HepG2 Assay for M06 Transcription Factor (Internal Marker) (AID 2282983; active = hit-call score of the fitted dose curve at least 0.9, where 1 is the maximum); settings: HepG2 Attagene TRANS M06 internal marker reporter
# Outline: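 After a 24 h chemical treatment of transfected HepG2, RNA underwent DNase I treatment, reverse transcription and reporter-specific PCR; labelled, HpaI-digested products were sized by capillary electrophoresis. Signal increase relative to DMSO defined activity.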
# [14] = target: Nuclear receptor subfamily 4 group A member 2 (Homo sapiens) (UniProt P43354); assay: ATG_NURR1_TRANS: Attagene TRANS-FACTORIAL HepG2 Assay for human Nuclear Receptor Related Protein 1 (NURR1) (AID 2282985; active = hit-call score of the fitted dose curve at least 0.9, where 1 is the maximum); settings: HepG2 Attagene TRANS reporter, mRNA readout
# Chain of Nuclear receptor subfamily 4 group A member 2 (Homo sapiens) (P43354 whole entry, looked up): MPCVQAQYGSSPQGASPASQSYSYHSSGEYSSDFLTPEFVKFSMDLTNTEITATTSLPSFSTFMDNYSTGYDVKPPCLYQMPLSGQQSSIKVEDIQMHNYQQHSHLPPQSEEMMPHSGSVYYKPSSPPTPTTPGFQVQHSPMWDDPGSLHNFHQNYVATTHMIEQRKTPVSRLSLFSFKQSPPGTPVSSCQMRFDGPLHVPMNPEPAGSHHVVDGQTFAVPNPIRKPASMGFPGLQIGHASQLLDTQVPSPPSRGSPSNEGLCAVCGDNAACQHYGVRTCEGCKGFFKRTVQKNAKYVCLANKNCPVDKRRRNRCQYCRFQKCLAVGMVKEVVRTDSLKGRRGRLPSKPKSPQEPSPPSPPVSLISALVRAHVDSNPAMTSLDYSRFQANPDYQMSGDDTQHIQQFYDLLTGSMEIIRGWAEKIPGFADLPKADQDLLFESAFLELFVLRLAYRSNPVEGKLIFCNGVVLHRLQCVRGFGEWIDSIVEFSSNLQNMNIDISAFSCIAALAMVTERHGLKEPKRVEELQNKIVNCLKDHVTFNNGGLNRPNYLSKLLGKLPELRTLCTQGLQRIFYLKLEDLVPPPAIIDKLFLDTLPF
# Outline: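 HepG2 / transient MRTU transfection / 24 h compound exposure / RT-PCR + CE fluorescence of reporter mRNA / gain-of-signal vs DMSO.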
# [15] = target: Glucocorticoid receptor (Homo sapiens) (UniProt P04150); assay: ATG_GR_TRANS: Attagene TRANS-FACTORIAL HepG2 Assay for human Glucocorticoid Receptor (GR) (AID 2282978; active = hit-call score of the fitted dose curve at least 0.9, where 1 is the maximum;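 also: activators score as hits since higher reporter transcript over DMSO is fitted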); settings: HepG2 Attagene TRANS GR reporter, mRNA transcription
# Chain of Glucocorticoid receptor (Homo sapiens) (P04150 whole entry, looked up, the tested form may be a part): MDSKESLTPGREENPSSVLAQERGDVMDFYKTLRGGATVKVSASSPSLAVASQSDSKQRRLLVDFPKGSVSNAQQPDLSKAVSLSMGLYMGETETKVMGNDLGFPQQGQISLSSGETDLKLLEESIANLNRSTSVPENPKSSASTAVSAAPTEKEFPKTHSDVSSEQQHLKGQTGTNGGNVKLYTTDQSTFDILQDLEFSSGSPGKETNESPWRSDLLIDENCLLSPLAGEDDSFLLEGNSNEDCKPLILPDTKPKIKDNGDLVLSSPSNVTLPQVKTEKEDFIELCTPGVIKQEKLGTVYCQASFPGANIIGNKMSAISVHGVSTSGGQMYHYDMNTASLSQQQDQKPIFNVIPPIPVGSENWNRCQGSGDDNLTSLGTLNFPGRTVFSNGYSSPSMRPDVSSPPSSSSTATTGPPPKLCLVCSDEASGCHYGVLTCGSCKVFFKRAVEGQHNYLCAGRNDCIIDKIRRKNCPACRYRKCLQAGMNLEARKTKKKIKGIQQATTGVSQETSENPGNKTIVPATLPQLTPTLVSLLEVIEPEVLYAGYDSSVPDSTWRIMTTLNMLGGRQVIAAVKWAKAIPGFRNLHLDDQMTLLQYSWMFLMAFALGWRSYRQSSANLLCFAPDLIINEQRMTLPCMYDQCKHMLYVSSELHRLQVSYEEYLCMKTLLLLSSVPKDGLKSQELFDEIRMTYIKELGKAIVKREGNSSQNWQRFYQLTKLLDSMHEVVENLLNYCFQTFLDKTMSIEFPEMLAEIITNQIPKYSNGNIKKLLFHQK
# Outline: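 Transiently transfected HepG2 cells express chimeric NR-GAL4 proteins acting on GAL4-UAS reporter units. Compounds are applied for 24 h. mRNA induction over DMSO is measured by capillary electrophoresis.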
# [16] = target: Oxysterols receptor LXR-alpha (Homo sapiens) (UniProt Q13133); assay: ATG_LXRa_TRANS: Attagene TRANS-FACTORIAL HepG2 Assay for human Liver X Receptor alpha (LXRa) (AID 2282980; active = hit-call score of the fitted dose curve at least 0.9, where 1 is the maximum); settings: HepG2 Attagene TRANS reporter, LXRa transactivation
# Chain of Oxysterols receptor LXR-alpha (Homo sapiens) (Q13133 whole entry, looked up, the tested form may be a part): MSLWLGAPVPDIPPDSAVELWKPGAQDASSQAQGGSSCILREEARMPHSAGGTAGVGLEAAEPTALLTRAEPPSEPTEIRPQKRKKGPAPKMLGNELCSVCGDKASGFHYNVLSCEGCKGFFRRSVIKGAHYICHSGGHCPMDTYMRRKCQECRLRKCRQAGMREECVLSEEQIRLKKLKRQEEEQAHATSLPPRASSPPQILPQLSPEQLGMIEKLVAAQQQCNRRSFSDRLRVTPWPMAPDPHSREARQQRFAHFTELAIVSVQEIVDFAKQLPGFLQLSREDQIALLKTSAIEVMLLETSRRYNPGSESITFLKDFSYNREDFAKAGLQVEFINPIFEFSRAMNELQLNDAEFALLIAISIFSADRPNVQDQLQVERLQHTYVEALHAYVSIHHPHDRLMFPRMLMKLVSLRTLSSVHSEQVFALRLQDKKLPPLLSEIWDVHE
# Outline: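 Read-out: reporter transcript levels by RT-PCR plus capillary electrophoresis, fluorescence intensity. Transiently transfected HepG2, exogenous NR-GAL4 chimera, GAL4-UAS reporters; 24 h compound exposure. Activity = increase over DMSO negative control.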
# [17] = target: Hepatocyte nuclear factor 4-alpha (Homo sapiens) (UniProt P41235); assay: ATG_HNF4a_TRANS: Attagene TRANS-FACTORIAL HepG2 Assay for human Hepatocyte Nuclear Factor 4 alpha (HNF4a) (AID 2282982; active = hit-call score of the fitted dose curve at least 0.9, where 1 is the maximum); settings: HepG2 HNF4a transactivation reporter, mRNA readout
# Chain of Hepatocyte nuclear factor 4-alpha (Homo sapiens) (P41235 whole entry, looked up, the tested form may be a part): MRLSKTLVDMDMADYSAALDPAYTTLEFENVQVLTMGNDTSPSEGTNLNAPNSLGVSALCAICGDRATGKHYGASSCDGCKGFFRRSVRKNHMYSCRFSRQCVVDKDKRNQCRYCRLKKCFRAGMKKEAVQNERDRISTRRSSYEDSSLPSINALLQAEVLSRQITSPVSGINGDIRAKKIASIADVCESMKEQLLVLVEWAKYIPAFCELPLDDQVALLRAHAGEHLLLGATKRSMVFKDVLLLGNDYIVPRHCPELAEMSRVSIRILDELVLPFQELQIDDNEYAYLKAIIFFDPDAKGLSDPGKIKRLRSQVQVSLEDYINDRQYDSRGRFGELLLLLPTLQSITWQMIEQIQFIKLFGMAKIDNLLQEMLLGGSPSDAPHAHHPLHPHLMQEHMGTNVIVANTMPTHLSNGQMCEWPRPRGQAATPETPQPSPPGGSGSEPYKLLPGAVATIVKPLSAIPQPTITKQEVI
# Outline: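 Gain-of-signal mRNA induction, relative to DMSO vehicle, was read after 24 h compound treatment of HepG2 cells bearing transfected GAL4-UAS reporters. Detection used RT-PCR, 6-FAM primer extension and capillary electrophoresis.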
compound,measurement,setting,value
CN(C)C(=O)Nc1cccc(C(F)(F)F)c1,outcome,[1],inactive
same,outcome,[2],inactive
same,outcome,[3],inactive
same,outcome,[4],inactive
same,outcome,[5],inactive
same,outcome,[6],inactive
same,outcome,[7],inactive
same,outcome,[8],inactive
same,outcome,[9],inactive
same,outcome,[10],inactive
same,outcome,[11],inactive
same,outcome,[12],inactive
FC(F)C(F)(F)OCC(Cn1cncn1)c1ccc(Cl)cc1Cl (stereo unspecified),outcome,[1],inactive
same,outcome,[13],inactive
same,outcome,[14],inactive
same,AC50,[4],39.5 µM (active)
same,outcome,[5],inactive
same,outcome,[6],inactive
same,outcome,[7],inactive
same,AC50,[8],35.9 µM (active)
same,AC50,[9],46.5 µM (active)
same,outcome,[10],inactive
same,outcome,[11],inactive
same,AC50,[12],36.7 µM (active)
COP(=O)(OC)SCn1c(=O)oc2cc(Cl)cnc21,outcome,[15],inactive
same,outcome,[1],inactive
same,outcome,[4],inactive
same,outcome,[5],inactive
same,outcome,[6],inactive
same,outcome,[7],inactive
same,AC50,[8],8.25 µM (active)
same,outcome,[9],inactive
same,outcome,[10],inactive
same,outcome,[11],inactive
same,outcome,[12],inactive
CNc1cnn(-c2cccc(C(F)(F)F)c2)c(=O)c1Cl,outcome,[15],inactive
same,outcome,[16],inactive
same,outcome,[1],inactive
same,outcome,[13],inactive
same,outcome,[3],inactive
same,outcome,[4],inactive
same,outcome,[5],inactive
same,outcome,[6],inactive
same,outcome,[7],inactive
same,AC50,[8],17.1 µM (active)
same,AC50,[9],13.7 µM (active)
same,outcome,[10],inactive
same,outcome,[11],inactive
same,outcome,[12],inactive
CCc1cccc(CC)c1N(COC)C(=O)CCl,outcome,[15],inactive
same,outcome,[16],inactive
same,outcome,[1],inactive
same,outcome,[17],inactive
same,outcome,[3],inactive
same,outcome,[4],inactive
same,outcome,[5],inactive
same,AC50,[6],2.68 µM (active)
same,outcome,[7],inactive
same,AC50,[8],3.31 µM (active)
same,AC50,[9],3.21 µM (active)
same,outcome,[11],inactive
same,outcome,[12],inactive
CCOP(=S)(OCC)Oc1cc(C)nc(C(C)C)n1,outcome,[15],inactive
same,outcome,[16],inactive
same,outcome,[1],inactive
same,outcome,[13],inactive
same,outcome,[14],inactive
same,outcome,[3],inactive
same,outcome,[4],inactive
same,outcome,[5],inactive
same,outcome,[6],inactive
same,outcome,[7],inactive
same,AC50,[8],15.9 µM (active)
same,outcome,[9],inactive
same,outcome,[10],inactive
same,outcome,[11],inactive
same,outcome,[12],inactive
CCOC(=O)CC(SP(=O)(OC)OC)C(=O)OCC (stereo unspecified),outcome,[15],inactive
same,outcome,[16],inactive
same,outcome,[1],inactive
same,outcome,[4],inactive
same,outcome,[5],inactive
same,outcome,[6],inactive
same,outcome,[7],inactive
same,AC50,[8],21.9 µM (active)
same,outcome,[9],inactive
same,outcome,[10],inactive
same,outcome,[11],inactive
same,outcome,[12],inactive
CN(C)NC(=O)CCC(=O)O,outcome,[16],inactive
same,outcome,[1],inactive
same,outcome,[13],inactive
same,outcome,[2],inactive
same,outcome,[14],inactive
same,outcome,[4],inactive
same,outcome,[5],inactive
same,outcome,[6],inactive
same,outcome,[7],inactive
same,outcome,[8],inactive
same,outcome,[9],inactive
same,outcome,[10],inactive
same,outcome,[11],inactive
same,outcome,[12],inactive
C[N+]1(C)CCCCC1,outcome,[16],inactive
same,outcome,[1],inactive
same,outcome,[17],inactive
same,outcome,[14],inactive
same,outcome,[4],inactive
same,outcome,[5],inactive
same,outcome,[6],inactive
same,outcome,[7],inactive
same,outcome,[8],inactive
same,outcome,[9],inactive
same,outcome,[10],inactive
same,outcome,[11],inactive
same,outcome,[12],inactive
